From PubChem BioAssay AID652067 (The Scripps Research Institute Molecular Screening Center, 2013) come the findings set out here.

SMILES strings stand for the structures. Out of some 370,000 compounds screened, about 5,400 (1.5%) were called active. This is one part of a sample in which actives are shown more often than they occur. Values without a mark were called inactive.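 The calls were made as follows: active = activation above the mean of all tested compounds plus 3 SD (cut at about 5.5% in these data); inactive = the rest.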

The test system of the assay is DAF-12 nuclear receptor (Haemonchus contortus). The assay is described as follows: H. contortus DAF-12 nuclear receptor activators, primary screen, cell-based, luminescence, HEK293, lit1-tk-luc reporter (AID 652067).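 Also: 100% = response to 3 µM Δ7-dafachronic acid high control.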 As to conditions: HEK293 hcDAF-12 lit1-tk-luc reporter, at 6.8 µM, hits give high values, 0% DMSO, 100% Δ7-dafachronic acid.
In the case of `CSc1nc2nc3c(c(=O)n2[nH]1)CCC3`, the activation was 0.72%. As to `CCOC(=O)C1CCN(C(=O)C(C)(C)NC(=O)Nc2ccccc2Cl)CC1`, the activation is -0.1%.

As for `COc1ccc(S[C@]2(C(=O)N(C)C)CC(=O)N(c3ccc(OC)cc3)[C@@H]2c2ccc(OC)cc2)cc1`, the activation is -2.06%. On to `CCOC(=O)c1ccccc1NC(=O)c1c(N)n(C)c(=O)[nH]c1=O`, for which the activation is -0.79%. As to `COc1ccccc1NC(=O)c1ccc(C)s1`, the activation is 9.1% (active).

Consider `Cc1cccc(NC(=O)c2ccc3ccccc3n2)n1`, for which the activation is 9.6% (active). Consider `Cc1c(Br)c([N+](=O)[O-])nn1CC(=O)N1CCN(Cc2ccccc2)CC1`, for which the activation is -0.25%. For `COc1ccc(OC)c(NC(=O)c2cccc(S(=O)(=O)N3CCN(C(C)=O)CC3)c2)c1`, the activation was 0.25%.

Take `CC[C@H](C)[C@H]1CNC(=O)C(=O)N1CC1CCN(CCc2ccc(OC)c(OC)c2)CC1`: the activation was -1.29%.

As to `Cc1cccc(NC(=O)C[C@H]2CC[C@H]3[C@@H](COc4ccc(NC(=O)Nc5ccccc5)cc4C(=O)N3C)O2)c1`, the activation was -0.28%. As to `COc1ccc(-n2c(COc3ccc(C)cc3)nnc2SCC(=O)Nc2ccc(Oc3ccccc3)cc2)cc1`, the activation was -2.93%. Turning to `CC(C)(C)c1ccc(S(=O)(=O)NCC2CCN(C(=O)C(=O)c3cc4ccccc4o3)CC2)cc1`, the activation was -1.1%.

Regarding `CCC1CCc2c(sc(NC(C)=O)c2C#N)C1` (configuration not stated), the activation was -0.54%. For `CC(=O)c1ccc(S(=O)(=O)NCC2CCN(C(=O)C(=O)c3cccs3)CC2)cc1`, the activation was -1.54%. With `O=C(CN1CCCc2ccccc21)NCc1ccc(F)cc1`, the activation was -1.35%. To `Cc1ccc(C(=O)NNC2=Nc3cc([N+](=O)[O-])ccc3OC2)cc1` belongs 2.34%. For the compound `CCOC(=O)c1ccc(-c2ccc3ncnc(N(C)Cc4sccc4C)c3c2)o1`, the activation is 0.56%.

Consider `Oc1ccc(Cl)cc1/C=N/c1nc2ccccc2[nH]1`, for which the activation is 5.95% (active). To `CCc1c(C)nc(SCC(=O)NC2CCCC2)[nH]c1=O` belongs -0.17%; to `O=C(Nc1ccc2nc3n(c(=O)c2c1)CCCC3)c1ccc(Cl)nc1`, -2.27%; to `Nc1nonc1C(=O)NCCc1ccccc1`, -1.41%. As for `Cn1c(SCC(=O)NC2CCCCC2)nnc1-c1cc2ccccc2o1`, the activation was -0.36%. Regarding `O=C(COC(=O)c1ccccn1)NNC(=O)c1ccc(Br)cc1`, the activation is -2.22%.

With `Clc1ccc(-n2c(COc3ccccc3)nnc2SCc2nc3ccccc3[nH]2)cc1`, the activation is -0.51%. To `CN1CCCCC(NC(=O)C(C)(C)C)C1=O` (configuration not stated) belongs -1.55%; to `O=S1(=O)c2c(cccc2N2CC[C@H](O)C2)O[C@@H]2CCN1C2`, -1.21%. To `CC(CCN1CCC(C(O)(c2ccccc2)c2ccccc2)CC1)Oc1ccc(C(F)(F)F)cc1` (configuration not stated) belongs -0.22%; to `CCN(CC)CCn1c2c(c(SCC(=O)Nc3nc4ccccc4s3)nc1=O)CCCC2`, 1.05%; to `Cc1ccc2nc(CN(C)C(=O)[C@@H](Cc3ccccc3)NC(=O)[C@H]3O[C@@H](n4ccc(=O)[nH]c4=O)[C@H](O)[C@@H]3O)[nH]c2c1`, 0.21%.

`C=C(C)C1CC23C(=O)C4(C(=O)c5ccccc5)C[C@@]5(C)CCC(CC2C1(C)C)(C4=O)C35OC` (some centres not stated): the activation is -1.07%. To `Cc1ccc(/C=N/NC(=O)c2sccc2OCc2ccc(F)cc2)cc1` belongs 0.06%. To `Cc1nc2cc(NC(=O)Nc3cccc(F)c3)ccc2n1C` belongs 11.1% (active); to `CC(Sc1ncnc2c1cnn2-c1ccccc1)C(=O)Nc1ccc(N2CCOCC2)cc1` (configuration not stated), 1.44%.

Turning to `COc1ccc(C2=Nc3ccccc3NC(=O)C2N(C(=O)c2cc3ccccc3[nH]2)c2ccccc2)cc1` (configuration not stated), the activation was 6.3% (active). Take `COC(=O)[C@]12C[C@H](CC(=O)N3CCOCC3)C(=O)N(Cc3ccc(Cl)cc3Cl)C1=C[C@H](C(C)C)O[C@@H]2C1CC1`: the activation is -0.53%. `COc1ccc(CSc2nnc(-c3cccc(C)c3)n2C)cc1`: the activation is -3.02%. Regarding `O=C(Oc1ccc([N+](=O)[O-])cc1)c1ccc2ccccc2n1`, the activation was 8.61% (active). Turning to `O=C(c1cc(-c2ccc(Cl)s2)nc2ccccc12)N1CCOCC1`, the activation is -1.34%. As to `C=CCN1[C@@H](Cc2ccccc2)COc2cccc(N3CCSCC3)c2S1(=O)=O`, the activation is -1.72%. For the compound `CC(C)(C)OC(=O)N/N=C/c1ccc(C(=O)O)cc1`, the activation is 7.41% (active). As to `O=C(CSc1nc2c(c(=O)[nH]1)CCCC2)N1CCCCC1`, the activation was 0.61%. To `CCCCCCCCN1C(=O)[C@@H](CC(=O)NCCCC)C[C@@]2(C(=O)OC)C1=C[C@H](C(C)(C)C)O[C@@H]2C` belongs 2.12%; to `COc1ccc(C(=O)OCCN(C)C2CN(Cc3cn(Cc4cccc(C)c4)nn3)S(=O)(=O)C2)cc1OC` (configuration not stated), -2.89%. Consider `COc1cccc(CSc2nnc(-c3cccnc3)n2Cc2ccccc2)c1`, for which the activation was -1.85%. Consider `O=C(COC(=O)c1ccccn1)NNC(=O)c1ccc([N+](=O)[O-])cc1`, for which the activation is 1.23%. Turning to `COC(=O)[C@H](CC(C)C)NS(=O)(=O)c1c(F)cccc1F`, the activation was 0.07%. To `COc1cc(CN2CC(C)CC(C)C2)cc([N+](=O)[O-])c1O` (configuration not stated) belongs -3.15%; to `NS(=O)(=O)c1ccccc1NC(=O)c1c(O)c2ccccc2[nH]c1=O`, 15.2% (active); to `Cc1cc(C)c2nc(NC(=O)C3CCCO3)sc2c1` (configuration not stated), 8.44% (active). For `Cc1ccc(NC(=O)c2csc3c2CCCC3)cc1`, the activation was 11.3% (active). For the compound `N/C(=N\OC(=O)CCC1CCCCC1)c1ccccn1`, the activation was 4.24%. For the compound `O=C(Nc1ccc(Cl)cc1)C1c2cccc[n+]2CC(=O)N1Cc1ccc2c(c1)OCO2` (configuration not stated), the activation was 6.69% (active). To `CCOC(=O)N1CCN(C(=O)C[C@H]2C[C@@]3(C(=O)OC)C(=C[C@H](C4CCCC4)O[C@@H]3C)N(Cc3ccccc3)C2=O)CC1` belongs -0.64%; to `Fc1ccccc1/C=N/Nc1cc(N2CCCCC2)ncn1`, 5.99% (active); to `COc1ccc(C(=O)C[n+]2ccc(N)c(C)c2C)cc1`, -1.41%. To `O=C(CSc1nc2ccccc2s1)N=Nc1c(O)[nH]c2ccccc12` belongs -1.5%; to `CN(CC(=O)Nc1ccc(Cl)cc1)CC(=O)Nc1cccc2ccccc12`, -0.93%.
